Assay results as given in ChEMBL document CHEMBL4888484, “Replenishing the malaria drug discovery pipeline: Screening and hit evaluation of the MMV Hit Generation Library 1 (HGL1) against asexual blood stage Plasmodium falciparum ,using a nano luciferase reporter read-out” (2022).
About 540 (0.36%) of roughly 150,000 compounds showed an effect of 50% or more. This excerpt belongs to a sample that is enriched for strong results.

Each molecule was assayed on Plasmodium falciparum (assay: Primary screen in NF54 nanoGlo assay, in single point, at 2uM, 72h; a lower Z score goes with more inhibition). Details: timepoint 72 hour.
Format: functional, Erythrocyte

Row | Structure (SMILES) | % Inhibition [%] | Z score
1 | Cc1cccc(CN(C(=O)C2CCCC2)c2ccc(CC(=O)NCCN3CCCC3)cc2)c1 | 20 | -2.23
2 | COc1c2c(cc3c1[C@@H](C#CCOc1ccccc1)[N+](C)(C)CC3)OCO2 | 64 | -13.6
3 | CC(C)c1cc(-c2nc(-c3ccccn3)no2)[nH]n1 | -11 | 1.24
4 | Cc1ccc2[nH]c(-c3cc4n(n3)CCN(C(=O)N3CCN(C)CC3)C4)nc2c1 | -6 | 0.7
5 | C[C@@H](C(=O)Nc1c(F)cccc1F)N1CCC(NS(=O)(=O)c2cccs2)CC1 | -7 | 0.81
6 | Cc1ccsc1CN(CCN1CCOCC1)[C@H]1CCCNC1 | -5 | 0.7
7 | Cc1ccc(CCN2CCC[C@@H]2C(=O)O)cc1 | 3 | -0.5
8 | Cc1cnc(C2CCOCC2)n1CC1CCN(C(=O)c2cccs2)CC1 | -4 | 0.55
9 | COCCN1CC[C@H](CN(C)S(=O)(=O)Cc2ccc(Cl)cc2)C1 | -6 | 1.12
10 | COCCCNC(=O)c1ccc(CN2C(=O)CCn3nccc32)cc1 | 13 | -1.46
11 | Cc1ccsc1CNc1ccccc1C(=O)NCc1ncc[nH]1 | 2 | -0.38
12 | CC(=O)Nc1ccc(-c2cn(C)c[n+]2C)cc1 | -42 | 4.97
13 | C#CCNC(=O)c1ccc(N[C@@H](C)COC)nc1 | -9 | 1.46
14 | COc1ccc(N(Cc2c(C)noc2C)Cc2c(C)noc2C)cc1 | -5 | 0.44
15 | NC1CCOC(C2CCCCN2S(=O)(=O)c2ccc(C(F)(F)F)s2)C1 (stereo unspecified) | 4 | -0.63
16 | COc1ccccc1C(=O)C(=O)NC1CC(C)(C)NC(C)(C)C1 | -6 | 0.73
17 | c1ccc2[nH]c(C3CCN(c4nn5cnnc5c5ccccc45)CC3)nc2c1 | -15 | 2.33
18 | CNC(=O)[C@@H]1C[C@H](Oc2ccccc2)CN1S(C)(=O)=O | -12 | 1.64
19 | O=C(N[C@H]1C[C@@H]2C[C@H]1N(C(=O)c1ccccc1C(F)(F)F)C2)c1cccnc1 | 35 | -3.96
20 | Cc1cc(F)ccc1C(=O)NCc1nnc(C)n1C1CC1 | -2 | 0.34

Row | Structure (SMILES) | % Inhibition [%] | Z score
21 | Nc1n[nH]c(-c2ccc(Br)o2)n1 | 4 | -0.5
22 | CCC(=O)Nc1cc(NC(=O)N(CC)CC2CCOCC2)ccc1OC | -8 | 1.44
23 | CN1CCN(Cc2cc3cc4c(cc3nc2-c2ccc(Cl)cc2)OCO4)CC1=O | 53 | -6.77
24 | C=C1C(C)C2C(Cc3c[nH]c4ccccc34)NC(=O)C23C(=O)CC(O)C(O)CC(C)C/C=C/C3C1O (stereo unspecified) | 67 | -7.59
25 | O=C(NCCn1ccnc1)c1[nH]nc(C2CC2)c1Cl | -9 | 1.61
26 | O=C(c1ccccc1C(F)(F)F)N1CC2(CCOC2)C1 | 5 | -0.56
27 | Cc1ccc(S(=O)(=O)c2c(N)n(-c3ccc4c(c3)OCCO4)c3nc4ccccc4nc23)cc1 | 6 | -0.5
28 | Cc1ccc([C@H]2C=NN(c3ccc(Br)cc3)C2=O)cc1 | 76 | -2.14
29 | Cn1c(C(=O)N2CC[C@H](N)C2)ccc1-c1cccc(Br)c1 | 50 | -7.09
30 | CC(Nc1ccc(C#N)nc1)C1CCCOC1 (stereo unspecified) | 1 | -0.15
31 | O=C(c1ccc(-c2cn(-c3ccccc3)cn2)cc1)N1CCOC[C@@H](O)C1 | 5 | -0.8
32 | O=C(N[C@H](c1ccccc1F)C1CCCC1)C1CCN(C(=O)c2ccco2)CC1 | -9 | 0.87
33 | C[C@@H](NCc1ccc2c(c1)COC(C)(C)O2)c1cccc(O)c1 | -21 | 2.42
34 | CCC1=Nc2ccccc2N=C(NC(=O)C(C)C)[C@H]1c1ccc(F)cc1 | 64 | -2.85
35 | CCOc1c(Br)cc(Cl)cc1NCC(=O)NC(=O)NCC(C)C | -7 | 1.36
36 | CC(C)c1cc(=O)[nH]c(-n2nc(C3CC3)cc2NC(=O)c2ccc(F)cc2)n1 | 90 | -16.95
37 | CC1CN(C(=O)c2cc(F)cc3c(=O)c4cc(F)ccc4[nH]c23)CC(C)O1 (stereo unspecified) | -10 | 1.65
38 | CCC1=C(c2ccc(C)cc2)S(=O)(=O)N=C1N1CCC(C(=O)NCCCc2ccccc2)CC1 | -9 | 1.6
39 | CCC[C@H](NC1CCN(C(=O)OC)CC1)C1CC1 | 7 | -0.96
40 | CCc1ccc([C@H]2NCCc3[nH]cnc32)nc1 | 55 | -5.21

Row | Structure (SMILES) | % Inhibition [%] | Z score
41 | CCN1CCN(c2c(CN(C(=O)NC3CCCCC3)C(C)C)c(C)nn2-c2cccc(F)c2)CC1 | -10 | 1.04
42 | O=c1c2cc(F)ccc2c(Br)cn1CC1(CO)COC1 | 20 | -2.48
43 | c1ccc(COC[C@H](Nc2ncnc3ccccc23)c2ccccc2)cc1 | -12 | 1.08
44 | CC(C)Nc1nc2nonc2n2nnnc12 | 31 | -3.95
45 | COc1ccc(-c2ccnc(N[C@H]3CCN(C4CCOCC4)C3=O)n2)cc1 | -13 | 2.48
46 | Clc1ccc(Cn2cc(CNCCCn3ccnc3)c3ccccc32)c(Cl)c1 | 98 | -10.9
47 | COc1ccc(-c2nc3ccc(Cc4ccc5nc(-c6ccc(OC)cc6)c(-c6ccc(OC)cc6)nc5c4)cc3nc2-c2ccc(OC)cc2)cc1 | 11 | -2.21
48 | Cc1cc(N2CCC[C@H](CNC(=O)CN3CCOCC3)C2)nc2cc(F)ccc12 | -15 | 1.9
49 | CC(=O)c1cc(-c2cc(O)cc(CC[C@H]3CCCCN3)c2)ccc1O | 78 | -7.86
50 | COc1ccnc(-c2ccc(F)c3cccnc23)c1 | -4 | 0.58
51 | CCS(=O)(=O)N1CCC(N2C(=O)[C@@H]3CC[C@@H](c4ccccc4)N3C2=O)CC1 | 42 | 0.94
52 | Cc1cc(C)c(C(=O)N2C[C@H](F)C[C@H]2C(N)=O)o1 | 1 | -0.13
53 | O[C@@H](Cc1ccc2ccccc2n1)c1ccccc1 | 33 | 0.78
54 | CCc1ccc(-c2cnc3ccccc3n2)cc1NC(=O)[C@@H](NS(=O)(=O)c1ccccc1)C(C)C | 4 | -0.61
55 | O=C(Nc1cccnc1O)c1nc(C2CC2)n(-c2ccccc2)n1 | 33 | -3.76
56 | CCn1c(CN[C@H](c2ccccc2)c2cccs2)nc2cc(S(=O)(=O)N3CCCCC3)ccc21 | 14 | -1.61
57 | O=C(c1cncc(N2CCOCC2)c1)N1CCn2c1nc1ccccc12 | -9 | 1.5
58 | CN1CCO[C@@H](CNc2ncnc3c2cnn3-c2ccccc2F)C1 | -1 | 0.08
